Consider eight molecules from PubChem BioAssay (Tox21).

Assay [1] in a line: Nuclear factor erythroid 2-related factor 2/antioxidant responsive element (Nrf2/ARE) small molecule agonists: qHTS cell viability counter screen in human keratinocytes (AID 1919968; active = well fitted curve in the direction sought with a large enough effect in the repeat runs; an effect the other way counts as inactive or inconclusive; note: nearly all actives have a fitted effect of over 55% in size; note: potency is the fitted concentration of half-maximal effect). The method, boiled down: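 Stably transfected HaCaT (KeratinoSens), 1,500/well. Test agents in DMSO were applied for 23 h, 37 C/5% CO2. CellTiter-Fluor was incubated 1 h before the fluorescence read.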
For orientation: In qHTS, concentration-response curves come from the screen itself.

Assay [2] can be described thus: Nuclear factor erythroid 2-related factor 2/antioxidant responsive element (Nrf2/ARE) small molecule agonists: luciferase reporter gene qHTS assay in human keratinocytes (AID 1919969). Note: nearly all actives have a fitted effect of over 35% in size. Note: potency is the fitted concentration of half-maximal effect. For orientation: In a reporter assay the amount or activity of a reporter protein is the signal.
Assay [3] addresses Gonadotropin-releasing hormone receptor (Homo sapiens) (UniProt P30968). The experiment in a line: Human gonadotropin-releasing hormone receptor (GnRHR) small molecule agonists, calcium flux assay in GnRHR-HEK293 cells (AID 1920063). Note: nearly all actives have a fitted effect of over 35% in size. Note: potency is the fitted concentration of half-maximal effect. A digest of the protocol:
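Stable human GnRHR HEK293 line. 18 h plating, then calcium dye for 1 h at 37 C. Agonist-mode compound addition from DMSO stocks; fluorescence monitored 3 min.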
On the technique in general: A change in cytosolic calcium serves as a functional read-out for many receptors and channels.

The target in assay [4] is KiSS-1 receptor (Homo sapiens) (UniProt Q969F8). Nature of the assay: Human kisspeptin (KISS1R) small molecule agonists, calcium flux assay in KISS1R-HEK293 cells (AID 1920064; active = well fitted curve in the direction sought with a large enough effect in the repeat runs; an effect the other way counts as inactive or inconclusive). The method, boiled down:
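After overnight (18 h) culture at 37 C/5% CO2, human KISS1R-HEK293 cells received calcium dye for 1 h, then test compound; emission at 540 nm (excitation 480 nm) was tracked for 3 min.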

The nature of assay [5]: G protein-coupled receptor (GPCR) small molecule agonists, calcium flux assay: HEK293 wild type cell line counter screen (AID 1920065). The method, boiled down: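 Following 18 h incubation at 37 C/5% CO2, plates got calcium dye for 1 h; compounds, ATP or DMSO were then pinned in and fluorescence followed kinetically (480/540 nm).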
A short description of assay [6]: p53 small molecule agonists, cell-based qHTS assay with rat liver microsomes (AID 1963578). The method, boiled down:
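Read-out is beta-lactamase reporter fluorescence (LiveBLAzer, 2 h, room temperature, dark) in p53RE-bla cells treated 16 h at 37 C with compound, rat liver microsomes and NADPH, both 0.5 mg/mL final.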

A short description of assay [7]: p53 small molecule agonists, cell-based qHTS assay with human liver microsomes: qHTS cell viability counter screen (AID 1963579). Note: nearly all actives have a fitted effect of over 45% in size. Note: potency is the fitted concentration of half-maximal effect. A digest of the protocol: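 Cells carrying the p53 response-element beta-lactamase reporter are treated for 16 h at 37 C with test compounds in the presence of human liver microsomes and NADPH (both 0.5 mg/mL final); ATP-based CellTiter-Glo luminescence then reports viability.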

Assay [8] in a line: p53 small molecule agonists, cell-based qHTS assay with rat liver microsomes: qHTS cell viability counter screen (AID 1963580). Note: nearly all actives have a fitted effect of over 45% in size. Note: potency is the fitted concentration of half-maximal effect. A digest of the protocol:
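Luminescent ATP readout (CellTiter-Glo, 30 min at room temperature) reports viability of p53RE-bla HCT-116 cells after 16 h at 37 C with test compounds under metabolic activation by rat liver microsomes and NADPH at 0.5 mg/mL final each.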

The target of assay [9] is 5-hydroxytryptamine receptor 2A (Homo sapiens) (UniProt P28223). The experiment in a line: 5-hydroxytryptamine receptor 2A (HTR2A) small molecule antagonists, cell-based qHTS assay (AID 1963586). Note: nearly all actives have a fitted effect of over 45% in size. Note: potency is the fitted concentration of half-maximal effect. The method, boiled down: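 CHO cells stably expressing human HTR2A were plated for 18 h at 37 C, then loaded with calcium dye for 1 h. Compounds were preincubated 5 min at room temperature before DOI (4 nM solution) was added. Kinetic fluorescence was read for 3 min.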

The target is the same in assay [10]. Nature of the assay: 5-hydroxytryptamine receptor 2A (HTR2A) small molecule agonists, cell-based qHTS assay (AID 1963587). Note: nearly all actives have a fitted effect of over 30% in size. Note: potency is the fitted concentration of half-maximal effect. The method, boiled down:
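HTR2A-CHO cells, plated 18 h at 37 C/5% CO2, dye-loaded 1 h at 37 C; compounds in DMSO added by pin tool (agonist mode). Intracellular calcium flux read as kinetic fluorescence on FDSS over 2 min at 1 s intervals.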

The target of assay [11] is Muscarinic acetylcholine receptor M1 (Homo sapiens) (UniProt P11229). The experiment in a line: Cholinergic receptor muscarinic 1 (CHRM1) small molecule antagonists, cell-based qHTS assay (AID 1963588). Note: nearly all actives have a fitted effect of over 40% in size. The method, boiled down: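 Compounds were tested at 15 concentrations in three independent runs. Dye-loaded CHRM1-CHO cells were exposed 5 min at room temperature before stimulation by acetylcholine added at 50nM. Intracellular calcium was read kinetically on FDSS for 3 min.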

Assay [12] has the same target. The experiment in a line: Cholinergic receptor muscarinic 1 (CHRM1) small molecule agonists, cell-based qHTS assay (AID 1963589). Note: nearly all actives have a fitted effect of over 35% in size. The method, boiled down: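 Kinetic fluorescence (1 s intervals) of calcium-sensitive dye in human M1 CHO cells after compound addition; cells pre-incubated 18 h at 37 C/5% CO2 and dye-loaded 1 h.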
The target of assay [13] is D(2) dopamine receptor (Homo sapiens) (UniProt P14416). Nature of the assay: Dopamine D2 receptor (DRD2) small molecule agonists, cell-based qHTS assay (AID 1963594). Note: nearly all actives have a fitted effect of over 35% in size. A digest of the protocol: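 HEK293 cells stably expressing DRD2 were cultured 24 h at 37 C, then given Ro20-1724 (0.1 mM final) and compounds for 10 min at room temperature. NKH477 (200nM) was then added for 30 min. cAMP was read by HTRF.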

Assay [14] has the same target. Nature of the assay: Dopamine D2 receptor (DRD2) small molecule antagonists, cell-based qHTS assay (AID 1963595; active = well fitted inhibition curve with a large enough effect in the signal ratio in the repeat runs, with a control signal flat; the % refers to the signal ratio; note: potency is the fitted concentration of half-maximal effect). A digest of the protocol: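 Stable D2 receptor HEK293 line, 24 h after seeding. Compound preincubated 10 min, then quinpirole (12 nM) with forskolin analogue NKH477 (200 nM), 30 min, room temperature. Detection by time-resolved FRET of cAMP.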
A short description of assay [15]: p53 small molecule agonists, cell-based qHTS assay (AID 1963582; active = well fitted activation curve with a large enough effect in the signal ratio in the repeat runs, not every such curve was filed as active; the % refers to the signal ratio). The method, boiled down:
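Measured: fluorescence from cleaved LiveBLAzer substrate. System: p53RE-bla cells, 16 h compound treatment at 37 C, 2 h substrate step at room temperature.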

A short description of assay [16]: cAMP Responsive Elements (CRE) small molecule agonists, cell-based qHTS assay (AID 1963590). A digest of the protocol: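 Test agents in DMSO were incubated 3 h at 37 C/5% CO2 with CRE-bla HEK 293T cells seeded 18 h earlier; LiveBLAzer B/G FRET substrate was added and read after 2 h at room temperature.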
Assay [17] is described as follows: cAMP Responsive Elements (CRE) small molecule antagonists, cell-based qHTS assay (AID 1963591; active = well fitted inhibition curve with a large enough effect in the signal ratio in the repeat runs, not every such curve was filed as active; the % refers to the signal ratio). The method, boiled down: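 Reporter line CRE-bla HEK 293T in dialyzed-FBS DMEM; cells preincubated 18 h, treated 3 h with compound plus NKH477 (0.25 uM final); LiveBLAzer FRET, 2 h RT.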
Assay [18] deals with Beta-2 adrenergic receptor (Homo sapiens) (UniProt P07550). The experiment in a line: Adrenergic beta2 receptor (ADRB2) small molecule antagonists, cell-based qHTS assay (AID 1963592). Note: series mostly up to about 92 µM; nearly all actives have a fitted effect of over 50% in size. The method, boiled down: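 Assay format: CHO-ADRB2 cells, 18-20hr seeding at 37C/5% CO2, then compound plus 1nM isoproterenol agonist mix for 0.5hr RT. Homogeneous time-resolved fluorescence cAMP detection after 1hr, expressed as 665/615 nm ratio.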

Assay [19] can be described thus: p53 small molecule agonists, cell-based qHTS assay: qHTS cell viability counter screen (AID 1963581). Note: nearly all actives have a fitted effect of over 45% in size. A digest of the protocol:
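qHTS counter screen: 16 h compound exposure at 37 C of p53RE-bla HCT-116 cells (4,000 per well, seeded 5 h prior), cell viability by ATP luminescence.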

The target in assay [20] is Beta-2 adrenergic receptor (Homo sapiens) (UniProt P07550). Nature of the assay: Adrenergic beta2 receptor (ADRB2) small molecule agonists, cell-based qHTS assay (AID 1963593).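 Note: CHO cells stably overexpressing human ADRB2.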 A digest of the protocol: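 CHO cells stably over-expressing ADRB2 were plated overnight at 37C, then dosed with compounds plus a stimulation mix containing 100uM IBMX and 25uM Ro-20-1724 for 0.5hr at room temperature. cAMP was measured by HTRF competition, 1hr.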

Unmarked numbers belong to inactive results. Records with an inconclusive call do not appear. The source made the active and inactive calls. Unless noted, calls come from the whole dose curve.

KiSS-1 receptor (Homo sapiens), sequence (Q969F8 whole entry, looked up): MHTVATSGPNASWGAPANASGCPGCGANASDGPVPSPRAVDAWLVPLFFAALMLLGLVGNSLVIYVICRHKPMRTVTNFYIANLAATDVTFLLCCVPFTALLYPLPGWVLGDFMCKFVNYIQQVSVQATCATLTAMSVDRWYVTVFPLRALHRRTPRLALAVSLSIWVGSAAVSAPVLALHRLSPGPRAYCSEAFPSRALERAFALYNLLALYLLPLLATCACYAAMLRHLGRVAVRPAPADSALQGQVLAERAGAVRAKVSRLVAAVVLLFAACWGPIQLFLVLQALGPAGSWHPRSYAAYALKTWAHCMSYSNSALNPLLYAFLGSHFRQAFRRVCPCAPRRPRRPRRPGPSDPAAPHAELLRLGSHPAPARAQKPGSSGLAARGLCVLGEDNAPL
Muscarinic acetylcholine receptor M1 (Homo sapiens), sequence (P11229 whole entry, looked up): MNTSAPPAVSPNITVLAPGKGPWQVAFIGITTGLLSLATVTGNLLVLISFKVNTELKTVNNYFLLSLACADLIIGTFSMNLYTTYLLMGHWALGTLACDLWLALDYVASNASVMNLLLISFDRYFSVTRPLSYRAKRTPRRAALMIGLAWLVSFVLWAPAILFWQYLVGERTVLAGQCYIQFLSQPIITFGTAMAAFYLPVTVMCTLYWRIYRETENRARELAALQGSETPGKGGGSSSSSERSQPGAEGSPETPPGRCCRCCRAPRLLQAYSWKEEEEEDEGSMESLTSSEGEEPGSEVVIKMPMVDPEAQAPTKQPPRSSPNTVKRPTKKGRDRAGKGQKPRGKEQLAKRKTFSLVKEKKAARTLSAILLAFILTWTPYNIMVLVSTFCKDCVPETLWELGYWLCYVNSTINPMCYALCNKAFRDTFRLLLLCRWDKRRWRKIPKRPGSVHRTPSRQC
Beta-2 adrenergic receptor (Homo sapiens), sequence (P07550 whole entry, looked up): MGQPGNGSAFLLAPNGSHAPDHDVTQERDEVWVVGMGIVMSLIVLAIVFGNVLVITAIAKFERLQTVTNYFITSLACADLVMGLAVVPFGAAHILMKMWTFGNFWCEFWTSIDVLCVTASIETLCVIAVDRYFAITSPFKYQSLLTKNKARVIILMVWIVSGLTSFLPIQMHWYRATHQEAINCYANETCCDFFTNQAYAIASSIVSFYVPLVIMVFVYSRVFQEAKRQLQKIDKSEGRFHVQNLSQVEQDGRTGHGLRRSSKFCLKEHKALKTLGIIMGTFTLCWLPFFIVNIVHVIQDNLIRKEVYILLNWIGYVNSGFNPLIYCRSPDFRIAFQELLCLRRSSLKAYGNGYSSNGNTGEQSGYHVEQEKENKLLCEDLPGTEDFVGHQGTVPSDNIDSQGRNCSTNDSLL
D(2) dopamine receptor (Homo sapiens), sequence (P14416 whole entry, looked up): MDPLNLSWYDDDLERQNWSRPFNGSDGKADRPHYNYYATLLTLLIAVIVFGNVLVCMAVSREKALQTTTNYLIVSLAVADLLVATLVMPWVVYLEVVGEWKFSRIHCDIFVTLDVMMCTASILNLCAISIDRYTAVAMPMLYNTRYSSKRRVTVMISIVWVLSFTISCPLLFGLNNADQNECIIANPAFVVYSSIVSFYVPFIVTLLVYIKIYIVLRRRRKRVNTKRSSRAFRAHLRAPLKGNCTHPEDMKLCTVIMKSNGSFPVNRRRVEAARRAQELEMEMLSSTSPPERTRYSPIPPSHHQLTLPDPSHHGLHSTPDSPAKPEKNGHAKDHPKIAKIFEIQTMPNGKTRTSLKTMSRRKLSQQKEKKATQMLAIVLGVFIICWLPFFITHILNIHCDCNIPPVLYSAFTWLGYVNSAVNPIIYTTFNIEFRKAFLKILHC
Gonadotropin-releasing hormone receptor (Homo sapiens), sequence (P30968 whole entry, looked up): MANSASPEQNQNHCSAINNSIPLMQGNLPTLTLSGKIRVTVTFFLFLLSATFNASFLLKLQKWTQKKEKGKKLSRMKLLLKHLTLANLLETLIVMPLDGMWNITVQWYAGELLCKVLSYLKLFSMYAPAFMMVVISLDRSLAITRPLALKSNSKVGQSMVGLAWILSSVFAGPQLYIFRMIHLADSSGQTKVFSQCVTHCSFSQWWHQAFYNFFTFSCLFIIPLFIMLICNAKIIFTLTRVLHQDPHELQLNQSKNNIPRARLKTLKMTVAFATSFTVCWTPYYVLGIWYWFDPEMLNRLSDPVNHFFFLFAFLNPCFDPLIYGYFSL
5-hydroxytryptamine receptor 2A (Homo sapiens), sequence (P28223 whole entry, looked up): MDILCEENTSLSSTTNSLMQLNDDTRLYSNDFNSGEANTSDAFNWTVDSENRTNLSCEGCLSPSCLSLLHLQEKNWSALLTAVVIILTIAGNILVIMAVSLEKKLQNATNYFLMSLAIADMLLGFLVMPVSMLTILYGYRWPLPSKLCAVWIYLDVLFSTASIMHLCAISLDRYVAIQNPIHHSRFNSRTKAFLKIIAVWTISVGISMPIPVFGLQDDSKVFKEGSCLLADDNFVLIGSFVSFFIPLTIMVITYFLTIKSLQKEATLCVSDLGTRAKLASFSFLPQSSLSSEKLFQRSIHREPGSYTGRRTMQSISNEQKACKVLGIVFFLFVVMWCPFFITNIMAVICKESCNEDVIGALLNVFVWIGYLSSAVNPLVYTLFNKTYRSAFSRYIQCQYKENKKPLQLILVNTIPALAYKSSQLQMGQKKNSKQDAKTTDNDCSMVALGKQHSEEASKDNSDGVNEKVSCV

As for `Cc1cc(O)c(C(C)(C)C)cc1C(C)(C)C`, the Potency is 27.3 µM (active) in assay [1]; 38.9 µM (active) in [3]; 18.2 µM (active) in assay [7]; 40.8 µM (active) in assay [8]; 18.8 µM (active) in assay [9]; 34.7 µM (active) in assay [10]. The Potency in assay [14] is 43.3 µM (active). In addition, the Potency entry in [2], in assay [6], in assay [11], in assay [12] and in assay [13] was “inactive” throughout. Also, the result in assay [4] and in assay [5] was inactive.
Turning to `O=C(CCBr)N1CCN(C(=O)CCBr)CC1`, the Potency entry in [1], in assay [2], in assay [3], in assay [6], in assay [7] and in assay [8] was “inactive” in each case. The Potency entry in assay [15], in assay [9], in assay [10], in assay [11], in assay [12] and in assay [16] was “inactive” throughout. Further, the Potency entry in assay [17], in [18], in [13] and in assay [14] was “inactive” throughout. Further, the outcome in assay [4] and in [5] was inactive.
For the molecule `Cc1cccc(C)c1OCC(C)N` (stereo not given), the Potency entry in assay [1], in assay [2], in assay [3], in assay [6], in assay [8] and in [19] was “inactive” each time. For the same molecule, the Potency result in [15], in assay [16], in [20] and in assay [14] was “inactive” each time. The outcome in [4] and in assay [5] was inactive.
As for `C=C(C)C(=O)OCC1CCCO1` (stereo not given), the Potency entry in assay [1], in assay [2], in [3], in assay [6], in [8] and in [15] was “inactive” in each case. Besides, the Potency entry in assay [9], in assay [10], in [11], in [16], in [17] and in [18] was “inactive” throughout. The Potency entry in assay [20], in assay [13] and in assay [14] was “inactive” in each case. For the same molecule, the result in assay [4] and in [5] was inactive.
Regarding `OCC(CO)n1cnc(-c2ccc(F)cc2)c1-c1ccnc(Oc2ccccc2)n1`, the Potency result in assay [1], in assay [2], in assay [3], in assay [6], in [7] and in assay [8] was “inactive” each time. Further, the Potency result in assay [15], in [9], in assay [10], in assay [11], in assay [12] and in [18] was “inactive” in each case. Moreover, the Potency entry in assay [20], in assay [13] and in [14] was “inactive” throughout. The result in assay [4] and in assay [5] was inactive.
On to `CCCCCCCCOS(=O)(=O)O`, for which the Potency result in [1], in assay [2], in assay [3], in [6], in [7] and in assay [8] was “inactive” in each case. In addition, the Potency result in [15], in assay [9], in assay [10], in assay [11], in assay [12] and in assay [16] was “inactive” each time. In addition, the Potency result in [17], in assay [18] and in assay [13] was “inactive” each time. Besides, the outcome in [4] and in assay [5] was inactive.
On to `Clc1ccc2n[nH]nc2c1`, for which the Potency result in assay [1], in assay [2], in assay [3], in assay [6], in assay [8] and in assay [19] was “inactive” throughout. Further, the Potency entry in assay [9], in assay [10], in assay [11], in assay [12], in assay [16] and in assay [18] was “inactive” in each case. Further, the Potency result in [20], in [13] and in [14] was “inactive” each time. Besides, the result in assay [4] and in [5] was inactive.
As to `O=[N+]([O-])c1ccc(/C=N\O)o1`, the Potency entry in [1], in [3], in assay [6], in assay [8], in [19] and in assay [15] was “inactive” throughout. In addition, the Potency result in [9], in [10], in [11], in [12], in assay [16] and in assay [17] was “inactive” in each case. The Potency result in assay [20], in assay [13] and in assay [14] was “inactive” in each case. Besides, in [2], the Potency was 23.7 µM (active). The result in [4] and in assay [5] was inactive.
